A selection: hits, their analogues and other compounds. The true share with any hit is near 11%.
FLuc inh – blocks purified firefly luciferase enzyme activity; P08659; purified P. pyralis luciferase, luminescence, biochemical; Potency, µM (top dose mostly 115 µM), actives largely listed as inhibitors; 2.5% of 76,000 active; further: nearly all actives have a fitted effect of over 65% in size
Target sequence (P08659 whole entry, looked up): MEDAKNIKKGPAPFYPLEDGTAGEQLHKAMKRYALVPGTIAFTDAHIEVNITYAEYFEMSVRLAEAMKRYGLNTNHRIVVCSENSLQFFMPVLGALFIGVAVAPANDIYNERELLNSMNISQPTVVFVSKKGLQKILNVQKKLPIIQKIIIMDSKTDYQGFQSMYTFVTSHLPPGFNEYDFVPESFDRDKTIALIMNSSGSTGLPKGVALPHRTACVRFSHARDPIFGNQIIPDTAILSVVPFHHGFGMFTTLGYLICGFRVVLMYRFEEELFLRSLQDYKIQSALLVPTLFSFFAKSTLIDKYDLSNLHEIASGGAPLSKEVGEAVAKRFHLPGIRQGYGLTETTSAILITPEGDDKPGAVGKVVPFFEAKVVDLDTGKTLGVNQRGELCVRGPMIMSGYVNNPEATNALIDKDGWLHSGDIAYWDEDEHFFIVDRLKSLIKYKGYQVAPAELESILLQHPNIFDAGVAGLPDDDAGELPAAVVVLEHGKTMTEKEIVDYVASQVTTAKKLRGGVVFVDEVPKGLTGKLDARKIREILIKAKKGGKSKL
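Luminescence read by CCD imaging after purified firefly luciferase (10nM final) was added to substrate buffer holding 10uM D-luciferin and 10uM ATP, pH 7.5, pre-dosed with compound.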
3T3 cytotox – kills NIH 3T3 cells; NIH 3T3 viability, CellTiter-Glo ATP luminescence, 48-72 h; Potency, µM (top dose mostly 96.7 µM), most hits filed as inhibitors; 4.3% of 94,000 active; AID 1345082; further: nearly all actives have a fitted effect of over 55% in size
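Cells were seeded at 400 per well, treated with pin-transferred compound, and kept 48 or 72 hr at 37 °C before CellTiter-Glo addition and luminescence imaging of cellular ATP.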
NPR1 antag – human Npr1 receptor antagonism | 1.6% of 76,000 active | P16066 | HEK293 hNpr1 GloSensor cGMP, ANP-stimulated luminescence | Potency, µM (titrated, usually from 46.3 µM), most hits filed as inhibitors; calls by dose curve; further: nearly all actives have a fitted effect of over 60% in size
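Compound pre-incubated 30 min at room temperature on GloSensor-loaded HEK293 cells stably carrying hNpr1 and the pGS-40F cGMP biosensor. Stimulation uses hNppA at 0.1 nM final; luminescence is taken at baseline and 20 min post-agonist.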
HEK cytotox – cytotoxic compounds in HEK 293 cells; 6.6% of 94,000 active; AID 1345083; HEK 293 viability, ATP luminescence (CellTiter-Glo), 48-72 h; Potency, µM (top dose mostly 115 µM), hits mostly inhibitors; further: nearly all actives have a fitted effect of over 60% in size
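Cells seeded first (HEK 293, 250 cells/well), then compound added by pintool. Incubation ran 48 or 72 hr at 37 degree Celsius. CellTiter-Glo was added and luminescence imaged after 10 min at room temperature.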
A number is an active result; 0 = inactive; ? = inconclusive; - = no result given. Unless noted, the call rests on the fitted dose curve; in most records, active means well fitted curve in the direction sought with a large enough effect; inconclusive means small, poorly fitted or top-dose-only effect, or another doubt; inactive means no such curve, though single readings can be large; an effect the other way counts as inactive or inconclusive.

SMILES | FLuc inh | 3T3 cytotox | NPR1 antag | HEK cytotox
O=C(c1ccc(Cl)nc1)N1CCN(C(=O)c2cccc(-c3ccccn3)c2)CC1 | - | 0 | - | 0
N#Cc1cccc(CN2C[C@@H](CO)[C@H](NC(=O)c3ccccc3)C2)c1 | 0 | 5µM | 0 | ?
COc1ccc(NC(=O)C2CCc3nnc(C4CC4)n32)cc1 (stereo not given) | - | 0 | - | 0
COCc1cc(C[C@@H]2C[C@H](NS(C)(=O)=O)C2(C)C)no1 | 0 | 0 | 0 | 0
Cc1ccc(-c2cnc([C@@H]3COCCN3CC3CC3)[nH]2)cc1 | 0 | 0 | 0 | 63.1µM
Cc1cc(C)cc(NC(=O)N2CCCC(c3noc(COc4ccccc4)n3)C2)c1 (stereo not given) | ? | ? | 0 | ?
CN(C)c1ccc(C(=O)N[C@H]2C[C@@H](c3nc(-c4ccc5c(c4)OCO5)no3)N(C)C2)cc1 | 0 | ? | 0 | ?
N#Cc1ccc(CN2CC3(Cc4ccccc4C(=O)N3)C2)cc1 | - | 35µM | - | ?
O=C(NCc1cccc(C(F)(F)F)c1)c1nc2sccn2c1-c1cccc(C(F)(F)F)c1 | - | ? | - | 35µM
CCc1nc(NCc2cn[nH]c2-c2ccc(Cl)cc2)c2cnn(C)c2n1 | 0 | 45µM | 0 | ?
c1ccc(OCCNc2nc(-c3cccnc3)nc3c2CCNCC3)cc1 | 0 | 31.6µM | ? | ?
CCNC(=O)OC1CCN(C(=O)NC2CCCC2)CC(=O)N(C)c2ccccc21 (stereo not given) | - | ? | - | 0
COc1ccc(C(=O)N[C@H]2C[C@@H](Cc3cc(CN(C)C)on3)C2(C)C)cc1 | 0 | 0 | 0 | 0
COCCCNC(=O)c1nc2sccn2c1-c1ccc(C(F)(F)F)cc1 | - | ? | - | 0
Cc1noc(C)c1S(=O)(=O)N1CCC(Oc2ccc(-c3noc(C(C)C)n3)cc2)C1 (stereo not given) | - | 0 | - | 20µM
Cc1ccc(-c2c(C(=O)NCc3cccs3)nc3sccn23)cc1 | - | 0 | - | ?
COCCCn1c(=O)c(C(=O)NCC(F)(F)F)nc2cccnc21 | - | 0 | - | 0
Cc1cccc(C(=O)N2CCCCC2c2nc(C3CC3)n[nH]2)c1 (stereo not given) | - | 0 | - | 0
COc1ccc(NC(=O)Nc2cccn3nc(C)nc23)cc1 | 18µM | ? | 0 | ?
CCOc1ccc(CN2CC(Oc3ccccc3C(=O)NCc3ccccc3)C2)cc1 | - | ? | - | 20µM
CC(=O)NC1(C)CCN(Cc2ccc(-c3ccc(Oc4ccccc4)cc3)cc2)C1 (stereo not given) | 22µM | 13µM | 18µM | ?
O=c1cc(-c2cccnc2)oc2c(-c3cn[nH]c3)nccc12 | 0 | 8.9µM | 0 | 0
Cc1ccccc1-c1nccc2c(=O)cc(N3CCOCC3)oc12 | 0 | 35µM | 0 | ?
Cc1ccccc1C(=O)N1CCN(c2ccc3nnc(C)n3n2)CC1 | - | 0 | - | 0
Cc1ccc2nc(CO[C@H]3CN(Cc4cn(C)c5ccccc45)C[C@H]3F)[nH]c2c1 | 0 | 79µM | ? | 89µM
SMILES | FLuc inh | 3T3 cytotox | NPR1 antag | HEK cytotox
COc1ncccc1-c1nccn2c(C3CN(C(=O)c4cc5ccccc5[nH]4)C3)ncc12 | 0 | 0 | 0 | ?
C[C@H]1CCCN1C(=O)c1nnc(COc2ccc(Cl)cc2)n1-c1ccccc1 | 0 | 3.2µM | 0 | 79µM
Cc1cccc(NC(=O)N2CCc3nnc(C4CC4)n3CC2)c1 | 0 | 0 | 0 | 0
CN1CC(=O)N(C2CCCC2)Cc2c(NC3CCCC3)ncnc21 | - | ? | - | 0
Fc1ccc2nc(CO[C@H]3CN(Cc4ccc5ccccc5n4)C[C@H]3F)[nH]c2c1 | ? | ? | ? | 89µM
O=C(c1ccccc1Cl)N1CCCC2(C1)Nc1cccnc1NC2=NC1CCCC1 (stereo not given) | 0 | 0 | 0 | 0
CNC(=O)c1cc(C)nc2onc(C3CCN(C(=O)c4cccnc4)C3)c12 (stereo not given) | - | 0 | - | 0
O=C(Nc1ccc(F)cc1)N1Cc2[nH]cnc2C[C@H]1c1nc(-c2ccc(F)cc2)no1 | ? | ? | 0 | ?
Oc1ccccc1CN1CCNc2cnc(Oc3ccccc3)cc2C1 | 0 | ? | ? | 79µM
COc1cc(Nc2ncncc2-c2nc(-c3ccccc3)no2)cc(OC)c1OC | 0 | 0 | 0 | 0
Fc1ccc2c(c1)nc1n2[C@@H](CNC2CCCCC2)COC1 | 0 | 28.2µM | 0 | ?
c1ccc(Nc2cc3c(cn2)CN(Cc2ccc4[nH]ccc4c2)CCN3)cc1 | ? | 28µM | 0 | 40µM
CC(C)(C)c1ccc(-c2cc(C[C@H]3CNCC[C@H]3CC(=O)NCCN3CCOCC3)no2)cc1 | 0 | 50µM | 0 | 40µM
C=CCNC(=O)[C@@H]1Cc2cn(Cc3nccn3C)c3cccc(c23)[C@H](CC(C)C)N1 | 0 | 79.4µM | 0 | ?
CCc1cccc2c(C(CC(=O)NCC(C)C)c3ccc(OC)c(OC)c3)c[nH]c12 (stereo not given) | 0 | 0 | 0 | 0
COc1ccccc1Oc1ncccc1CNC(=O)Nc1cccc(C#N)c1 | 0 | 32µM | 0 | ?
c1ccc(-c2ccc3ncc(Nc4ccc5c(c4)OCCO5)n3n2)cc1 | ? | ? | 0 | 89.1µM
Cc1ccc(CNC(=O)CN2C(=O)C(c3ccccc3)=NC23CCCCC3)cc1 | 0 | ? | 0 | ?
O=C(NCc1cccc(Cl)c1)c1ccc2nnc(-c3cccc(C(F)(F)F)c3)n2c1 | - | 31.6µM | - | ?
CC1CCCC(C)N1C(=O)c1ccc2nc(-c3ccncc3)oc2c1 (stereo not given) | - | 0 | - | 70.8µM
CC1(C(=O)NC2CCOCC2)CCc2cnc(Nc3ccccc3)nc21 (stereo not given) | 0 | ? | 0 | 100µM
O=c1c2c3c(nn2ccn1Cc1ccc(Cl)cc1)CCCC3 | 0 | ? | 0 | ?
Cn1nc(-c2ccncc2)cc1NC(=O)c1ccc(C(F)(F)F)cc1 | - | ? | - | 11µM
O=C(Cc1ccc(F)cc1)NCCNC(=O)c1ccc(-c2cccc(C(F)(F)F)c2)cc1 | - | 0 | - | ?
COc1ccccc1C(=O)N1CCCC(c2nnc3n2CCN(C(=O)C2CC2)C3)C1 (stereo not given) | - | 0 | - | 0
SMILES | FLuc inh | 3T3 cytotox | NPR1 antag | HEK cytotox
COc1cccc(NC(=O)C2(C)CCc3cnc(N4CCOCC4)nc32)c1 (stereo not given) | 0 | ? | 0 | ?
Cc1noc(C)c1S(=O)(=O)N1CCN(c2ccc3nnc(C4CC4)n3n2)CC1 | - | 0 | - | 0
COc1cccc(-c2noc(Nc3cc(OC)c(OC)c(OC)c3)n2)c1 | ? | ? | 0 | 45µM
COc1ccc(CNC(=O)C[C@@H]2C[C@@H](C(C)C)[C@H](CNC(=O)c3ccc(C#N)cc3)C=C2C)cc1 | 0 | ? | 0 | ?
CC1=C[C@@H](CNC(=O)c2cccnc2)[C@H](C(C)C)C[C@H]1Cc1nc2ccc(F)cc2[nH]1 | 0 | ? | 0 | ?
O=C(NCc1ccc(Cl)cc1)c1cc2cccnn2n1 | 44.7µM | ? | 0 | ?
